Screening results: PubChem, Johns Hopkins Ion Channel Center
KCNQ2 enhance = potentiators of rat KCNQ2 potassium channel; Potassium voltage-gated channel subfamily KQT member 2 (Rattus norvegicus), O88943; CHO-K1 KCNQ2, FluxOR thallium flux fluorescence; stronger effect = higher value; B-score at 10 µM; hit rate 0.54% among 310,000; AID 2239, 2010;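 active = fluorescence ratio B-score at least 3 SD of library B-scores, with initial fluorescence B-score within 3 of them, cut at about 5.3 in these data; same plate scores as AID 2156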;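 also: B-score of peak minus minimum over baseline fluorescence ratio after K+ and Tl+ stimulus; positive B-score means potentiation of KCNQ2 with more thallium influx and brighter signal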
Target sequence (O88943 whole entry, looked up): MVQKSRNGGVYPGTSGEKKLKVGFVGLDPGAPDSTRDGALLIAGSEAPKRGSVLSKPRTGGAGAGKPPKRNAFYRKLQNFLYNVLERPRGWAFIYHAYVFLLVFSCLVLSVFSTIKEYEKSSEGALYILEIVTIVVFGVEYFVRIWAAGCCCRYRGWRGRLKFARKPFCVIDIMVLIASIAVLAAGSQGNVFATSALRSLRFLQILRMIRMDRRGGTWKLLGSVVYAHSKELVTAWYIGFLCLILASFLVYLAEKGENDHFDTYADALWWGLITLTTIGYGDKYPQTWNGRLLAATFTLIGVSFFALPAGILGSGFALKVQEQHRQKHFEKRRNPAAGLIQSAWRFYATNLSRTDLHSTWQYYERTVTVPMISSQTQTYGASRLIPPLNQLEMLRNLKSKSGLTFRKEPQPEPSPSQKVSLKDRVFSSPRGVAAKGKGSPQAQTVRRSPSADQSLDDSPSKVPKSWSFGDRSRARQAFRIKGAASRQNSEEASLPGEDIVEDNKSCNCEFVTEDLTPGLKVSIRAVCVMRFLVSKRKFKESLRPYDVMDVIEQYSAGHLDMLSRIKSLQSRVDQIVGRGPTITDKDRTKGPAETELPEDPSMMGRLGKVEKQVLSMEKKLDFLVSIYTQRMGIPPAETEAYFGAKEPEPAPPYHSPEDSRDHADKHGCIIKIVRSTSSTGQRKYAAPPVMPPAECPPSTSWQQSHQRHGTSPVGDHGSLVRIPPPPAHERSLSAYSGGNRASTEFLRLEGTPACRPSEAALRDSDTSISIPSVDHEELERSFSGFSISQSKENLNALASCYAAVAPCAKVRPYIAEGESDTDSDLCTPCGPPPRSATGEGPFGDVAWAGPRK
KCNQ2 block = rat KCNQ2 potassium channel inhibitors, primary screen, cell-based, CHO-K1, FluxOR thallium flux, B-score; Potassium voltage-gated channel subfamily KQT member 2 (Rattus norvegicus), O88943; 20 min; stronger effect = lower value; B-score at 10 µM; hit rate 1.1% among 310,000; AID 2156, 2009;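 active = fluorescence ratio B-score at most minus 3 library SDs, with starting brightness B-score within 2 library SDs, cut at about -5.5 in these data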
Hits are given with their value; n = inactive; x = not tested or not shown. A selection: hits, their analogues and other compounds. The true share with any hit is near 1.6%.

SMILES	KCNQ2 enhance	KCNQ2 block
CC(C(=O)NC1CCCC1)N(C(=O)Cn1nnc(-c2ccc(F)cc2)n1)c1ccccc1F (stereo not drawn)	x	n
COc1ccc(CN(CC(O)COc2cccc3[nH]cc(C)c23)C(C)(C)C)cc1 (stereo not drawn)	n	-5.9
Cc1ccoc1C(=O)Nc1cccc2ccccc12	n	n
CCc1ccc(NC(=O)CSCCO)cc1	n	n
Cc1cc(Oc2ccc(-c3ccccc3)cc2)nc(N2CCOCC2)n1	x	n
COC(=O)c1cc(NC(=O)c2cccc(C(F)(F)F)c2)c(=O)oc1C	x	n
O=C(CCN1CCC(c2ccccc2)C1)c1ccc2c(c1)OCCO2 (stereo not drawn)	n	-6.16
O=C(NCCOc1ccccc1F)C1CCC(=O)N(CCc2cccc(F)c2)C1 (stereo not drawn)	x	n
Oc1c(Br)cc(Br)cc1C=NCc1ccccc1	x	n
Cc1cc(Nc2ccccc2)n(-c2cccc(Cl)c2)n1	n	-6
O=C(c1cccs1)N1CCN(c2nnc(-c3ccccc3)c3ccccc23)CC1	n	-5.9
O=C1CC(c2ccccc2)CC(O)=C1C=NCc1ccccc1Cl (stereo not drawn)	x	n
CCN(CC1COc2ccccc2O1)C(=O)c1ccc(Cl)c(S(=O)(=O)N2CC(C)OC(C)C2)c1 (stereo not drawn)	x	n
COc1cc(NC(=O)c2cc(-c3ccco3)on2)cc(OC)c1OC	n	n
CCCC/C=C/[C@H](c1ccccc1)[C@H](CO)Cc1cccnc1	n	-5.7
O=C(Nc1ccccc1)[C@@H]1CC=C[C@@H]2CCN(Cc3ccc(Cl)c(Cl)c3)C(=O)[C@@H]21	x	n
CC1CCCN(C(=O)c2ccc(-c3ccccc3Cl)o2)C1 (stereo not drawn)	n	-7.4
O=C(NCC(c1ccco1)N1CCOCC1)c1cccc(Cl)c1 (stereo not drawn)	n	n
CCC1CCCCN1C(=O)COc1ccc(F)cc1 (stereo not drawn)	n	n
CCOC(=O)/C(C#N)=C/C1=C(N2CCOCC2)CC(C)(C)OC1	x	n
CC(=O)NC(C)(CC(=O)c1ccccc1)c1ccccc1 (stereo not drawn)	n	n
CN(C(=O)c1nn(C)c2c1CSc1ccccc1-2)c1ccc(F)cc1	n	-6.51
CCC(C)C(NS(=O)(=O)c1ccc(C)cc1)C(=O)NCCCN1CCOCC1 (stereo not drawn)	n	-5.6
CCN(CC)CCCN(C(=O)c1ccco1)c1nc(-c2ccc(C)cc2)cs1	x	n
Cc1c(Cl)cccc1-n1c(SCC(=O)NCc2ccccc2Cl)nnc1-c1ccncc1	n	-6.36
SMILES	KCNQ2 enhance	KCNQ2 block
C/C(=N\n1cnnc1)c1ccccc1	x	n
Cc1ccc(-c2csc3ncn(-n4c(C)ccc4C)c(=O)c23)o1	n	-6.6
CC(C)(c1ccccc1)c1ccc(OCCn2cnc3ccccc3c2=O)cc1	n	-7.41
CCOc1ccc(CN(C)C(=O)CNC(=O)c2ccccc2)cc1	x	n
N/C(=N\OC(=O)c1cc(-c2ccccc2)nc2ccccc12)c1ccc(Cl)cc1	n	-6.23
Cc1ccc(S(=O)(=O)N(C)CCCC(=O)Nc2ccc(C)cc2C)cc1	6.2	n
CN(CC(O)COc1ccccc1F)C1CCCCC1 (stereo not drawn)	n	n
Cc1ccc(N2C(=O)c3cccc4c(Oc5ccccc5[N+](=O)[O-])ccc(c34)C2=O)c(C)c1	n	-6
Cc1cccc(N2CCN(C(=O)Cc3c(C(=O)O)[nH]c4ccc(Cl)cc34)CC2)c1C	7	n
Cc1ccc(S(=O)(=O)Cn2nnnc2C(CC(C)C)N2CCN(C3CCCC3)CC2)cc1 (stereo not drawn)	x	n
CC1(C)CC(=O)C(C2C3=C(CC(C)(C)CC3=O)Oc3c(Br)cc(Br)cc32)=C(O)C1 (stereo not drawn)	x	n
Cc1c(Cl)cccc1-n1c(SCC(=O)NCc2cccs2)nnc1-c1ccncc1	n	n
Cc1nn(C(C)C(=O)NCCCN2CCCC2)c(=O)c2nn(-c3ccccc3)c(C)c12 (stereo not drawn)	n	n
Cc1ccc(S(=O)(=O)NCC2CCC(C(=O)NCc3cccnc3)CC2)cc1 (stereo not drawn)	n	n
COc1ccc(-n2cc(-c3ccccc3)c3c(NCCCN4CCOCC4)ncnc32)cc1	x	n
COc1cc(/C=N/NC(=O)c2cccc([N+](=O)[O-])c2)cc(OC)c1O	n	n
Cc1ccc(C)c(NC(=O)CN(C)C(=O)c2cc3c(s2)CCCCC3)c1	n	n
O=C(c1ccc(S(=O)(=O)c2cccc(Cl)c2)c([N+](=O)[O-])c1)N1CCN(Cc2ccccc2)CC1	x	n
O=C(/C=C/c1ccc(Cl)cc1)N1CCN(c2ccccn2)CC1	x	n
O=S(=O)(/C=C/c1ccccc1)N1CCN(c2nc(-c3ccccc3)nc3ccccc23)CC1	x	n
Cc1cc(C)n(C(C)Sc2ccccc2)n1 (stereo not drawn)	n	n
